Measurements published in PubChem BioAssay AID1159580 (chemical genetic matrix, 2015).
Hit rate of the full screen: of about 5,500 compounds, about 2,000 (36%) were called active. Not shown: some 18% with an inconclusive outcome. No stated cut-off is given here; in the data, active means normalized growth mostly below about 0.91 (no sharp cut-off); inconclusive means no clear call, values can overlap the other calls; inactive means mostly above about 0.92. This is one part of the list.

Experiment: chemical genetic growth profiling, strain panel (AID 1159580);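 further: tested at 20 µM; growth read once vehicle control cultures reached saturation at 30 °C; 1 = growth at the plate median or of vehicle wells; lower values mean less growth of the strain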
Settings: S. cerevisiae deletion strains, growth OD
[1] = locus YAR019C, strain CDC15, active compounds read low
[2] = locus YBL105C, strain PKC1, active compounds read low
[3] = locus YBR135W, strain CKS1, active compounds read low
[4] = locus YBR136W, strain MEC1, active compounds read low
[5] = locus YBR160W, strain CDC28, active compounds read low
[6] = locus YDL017W, strain CDC7, active compounds read low
[7] = locus YDL028C, strain MPS1, active compounds read low
[8] = locus YDL101C, strain DUN1, active compounds read low
[9] = locus YDL108W, strain KIN28, active compounds read low
[10] = locus YDL132W, strain cdc53, active compounds read low
[11] = locus YDL214C, strain PRR2, active compounds read low
[12] = locus YDR052C, strain DBF4, active compounds read low
[13] = locus YDR054C, strain cdc34, active compounds read low
[14] = locus YDR226W, strain ADK1, active compounds read low
[15] = locus YDR477W, strain SNF1, active compounds read low
[16] = locus YER123W, strain YCK3, active compounds read low
[17] = locus YER133W, strain GLC7, active compounds read low
[18] = locus YFL009W, strain cdc4, active compounds read low
[19] = locus YFL029C, strain CAK1, active compounds read low
[20] = locus YFR003C, strain YPI1, active compounds read low
[21] = locus YFR019W, strain FAB1, active compounds read low
[22] = locus YFR028C, strain CDC14, active compounds read low
[23] = locus YGR040W, strain KSS1, active compounds read low
[24] = locus YGR052W, strain FMP48, active compounds read low
[25] = locus YGR092W, strain DBF2, active compounds read low
[26] = locus YHR030C, strain SLT2, active compounds read low
[27] = locus YHR079C, strain IRE1, active compounds read low
[28] = locus YHR082C, strain KSP1, active compounds read low
[29] = locus YHR205W, strain SCH9, active compounds read low
[30] = locus YIL147C, strain SLN1, active compounds read low
[31] = locus YJL095W, strain BCK1, active compounds read low
[32] = locus YJL128C, strain PBS2, active compounds read low
[33] = locus YJL157C, strain FAR1, active compounds read low
[34] = locus YJR016C, strain ILV3, active compounds read low
[35] = locus YJR066W, strain TOR1 (second series), active compounds read low
[36] = locus YJR066W, strain TOR1, active compounds read low
[37] = locus YKL048C, strain ELM1, active compounds read low
[38] = locus YKL067W, strain YNK1, active compounds read low
[39] = locus YKL101W, strain HSL1, active compounds read low
[40] = locus YKL193C, strain SDS22, active compounds read low
[41] = locus YKL203C, strain TOR2, active compounds read low
[42] = locus YLR113W, strain HOG1, active compounds read low
[43] = locus YLR133W, strain CKI1, active compounds read low
[44] = locus YLR403W, strain SFP1, active compounds read low
[45] = locus YML070W, strain DAK1, active compounds read low
[46] = locus YMR001C, strain CDC5, active compounds read low
[47] = locus YMR205C, strain PFK2 (second series), active compounds read low
[48] = locus YMR277W, strain FCP1, active compounds read low
[49] = locus YNL006W, strain LST8, active compounds read low
[50] = locus YNL020C, strain ARK1, active compounds read low
[51] = locus YNL161W, strain CBK1, active compounds read low
[52] = locus YNL183C, strain NPR1, active compounds read low
[53] = locus YNL207W, strain RIO2, active compounds read low
[54] = locus YNL222W, strain SSU72, active compounds read low
[55] = locus YNL307C, strain MCK1 (second series), active compounds read low
[56] = locus YOL078W, strain AVO1, active compounds read low
[57] = locus YOL136C, strain PFK27, active compounds read low
[58] = locus YOR061W, strain CKA2, active compounds read low
[59] = locus YOR119C, strain RIO1, active compounds read low
[60] = locus YOR231W, strain MKK1, active compounds read low
[61] = locus YOR329C, strain SCD5, active compounds read low
[62] = locus YPL031C, strain PHO85, active compounds read low
[63] = locus YPL153C, strain RAD53, active compounds read low
[64] = locus YPL204W, strain HRR25, active compounds read low
[65] = locus YPL209C, strain IPL1, active compounds read low
[66] = locus YPL256C, strain CLN2, active compounds read low
[67] = locus YPR025C, strain CCL1, active compounds read low
[68] = locus YPR106W, strain ISR1, active compounds read low
[69] = locus YPR111W, strain DBF20, active compounds read low
[70] = strain NNK1, active compounds read low
[71] = strain TSCII, active compounds read low

Measured: normalized growth

CCCc1cnc(N2CCN(CC(=O)N(c3ccccc3)C3CCCCC3)CC2)nc1
inactive: [1] 0.995 | [2] 0.985 | [3] 0.992 | [4] 0.985 | [5] 0.984 | [6] 0.991 | [7] 0.997 | [8] 0.986 | [9] 0.99 | [10] 0.992 | [11] 0.997 | [12] 0.989 | [13] 0.974 | [14] 0.985 | [15] 0.999 | [16] 0.997 | [17] 1 | [18] 0.989 | [19] 0.993 | [20] 0.988 | [21] 1 | [22] 0.999 | [23] 0.985 | [24] 1.09 | [25] 1 | [26] 1.05 | [27] 1.03 | [28] 1.09 | [29] 0.97 | [30] 0.99 | [31] 1.05 | [32] 0.985 | [33] 0.981 | [34] 1 | [35] 0.995 | [36] 1.07 | [37] 0.969 | [38] 1 | [39] 0.993 | [40] 0.99 | [41] 1.05 | [42] 0.949 | [43] 0.997 | [44] 0.977 | [45] 1.03 | [46] 0.991 | [47] 1.01 | [48] 0.994 | [49] 0.988 | [50] 0.997 | [51] 0.99 | [52] 1.04 | [53] 0.997 | [54] 0.995 | [55] 1 | [56] 0.994 | [57] 0.985 | [58] 1.01 | [59] 1.04 | [60] 0.992 | [61] 0.986 | [62] 1 | [63] 0.998 | [64] 0.981 | [65] 0.98 | [66] 0.968 | [67] 0.99 | [68] 0.979 | [69] 0.976 | [70] 0.99 | [71] 0.992

Cc1ccc2c(c1)CCCN2CC(=O)N(c1ccccc1)C1CCCCC1
active: [42] 0.836
inactive: [1] 0.989 | [2] 0.978 | [3] 0.986 | [4] 0.986 | [5] 0.978 | [6] 0.982 | [7] 0.994 | [8] 0.984 | [9] 0.986 | [10] 0.987 | [11] 0.943 | [12] 0.991 | [13] 0.975 | [14] 0.992 | [15] 0.951 | [16] 0.928 | [17] 0.951 | [18] 0.989 | [19] 0.986 | [20] 0.986 | [21] 0.961 | [22] 0.976 | [23] 0.923 | [24] 0.994 | [25] 0.948 | [26] 0.966 | [27] 0.965 | [28] 0.991 | [29] 0.991 | [30] 0.991 | [31] 0.965 | [32] 0.932 | [33] 0.944 | [34] 0.985 | [35] 0.928 | [36] 0.999 | [37] 0.945 | [38] 0.946 | [39] 0.912 | [40] 0.974 | [41] 0.999 | [43] 0.937 | [44] 0.935 | [45] 0.912 | [46] 0.991 | [47] 0.955 | [48] 0.99 | [49] 0.992 | [50] 0.943 | [51] 0.983 | [52] 0.941 | [53] 0.98 | [54] 0.983 | [55] 0.948 | [56] 0.99 | [57] 0.925 | [58] 0.956 | [59] 1 | [60] 0.907 | [61] 0.995 | [62] 0.95 | [63] 0.936 | [64] 0.957 | [65] 0.98 | [66] 0.884 | [67] 0.991 | [68] 0.97 | [69] 0.964 | [70] 0.973 | [71] 0.987

CN(C)C(=O)Oc1cc(OC(=O)N(C)C)cc(C(O)CNC(C)(C)C)c1 (configuration not stated)
inactive: locus YAL021C, strain ccr4, active compounds read low 1.02 | locus YAL026C, strain drs2, active compounds read low 1.03 | locus YAL030W, strain snc1, active compounds read low 1.02 | locus YBL061C, strain skt5, active compounds read low 1.02 | locus YBR009C, strain hhf1, active compounds read low 1.04 | locus YBR023C, strain chs3, active compounds read low 1.02 | locus YBR171W, strain sec66, active compounds read low 1.03 | locus YBR231C, strain swc5, active compounds read low 1.03 | locus YBR279W, strain paf1, active compounds read low 1.02 | locus YCL011C, strain gbp2, active compounds read low 1.03 | locus YCL016C, strain dcc1, active compounds read low 1.03 | locus YCL061C, strain MRC1, active compounds read low 1.03 | locus YCL069W, strain vba3, active compounds read low 1.03 | locus YCR088W, strain abp1, active compounds read low 1.03 | locus YDL005C, strain med2, active compounds read low 1.03 | locus YDL040C, strain nat1, active compounds read low 1.04 | locus YDR001C, strain nth1, active compounds read low 1.03 | locus YDR069C, strain doa4, active compounds read low 1.03 | locus YDR137W, strain rgp1, active compounds read low 1.04 | locus YDR159W, strain sac3, active compounds read low 1.05 | locus YDR195W, strain ref2 1.02 | locus YDR297W, strain sur2, active compounds read low 1.02 | locus YDR334W, strain swr1, active compounds read low 1.04 | locus YDR335W, strain msn5, active compounds read low 1.03 | locus YDR392W, strain spt3, active compounds read low 0.947 | locus YEL003W, strain gim4, active compounds read low 1.02 | locus YEL037C, strain rad23, active compounds read low 1.03 | locus YEL061C, strain CIN8 (second series), active compounds read low 1.03 | locus YER015W, strain faa2, active compounds read low 1.03 | locus YER016W, strain bim1, active compounds read low 1.04 | locus YER111C, strain swi4, active compounds read low 1.03 | locus YER155C, strain BEM2 (second series), active compounds read low 1.03 | locus YFR010W, strain ubp6, active compounds read low 1.03 | locus YGL167C, strain pmr1, active compounds read low 1.03 | locus YGL173C, strain kem1, active compounds read low 1.04 | locus YGL227W, strain vid30, active compounds read low 1.04 | locus YGL240W, strain doc1, active compounds read low 1.03 | locus YGL253W, strain hxk2, active compounds read low 1.03 | locus YHR013C, strain ard1, active compounds read low 1.02 | locus YHR027C, strain rpn1, active compounds read low 1.04 | [26] 0.977 | [27] 0.991 | locus YHR142W, strain chs7, active compounds read low 1.02 | locus YJL092W, strain hpr5, active compounds read low 1.02 | locus YJL095W, strain BCK1 (second series), active compounds read low 1.03 | [31] 1.01 | locus YJL115W, strain asf1, active compounds read low 1.03 | locus YJL129C, strain trk1, active compounds read low 1.04 | locus YJL154C, strain vps35, active compounds read low 1.03 | locus YJL164C, strain tpk1, active compounds read low 1.01 | locus YJL166W, strain qcr8, active compounds read low 1.02 | locus YJL187C, strain SWE1, active compounds read low 1.02 | [36] 0.921 | locus YKL160W, strain elf1, active compounds read low 1.01 | locus YKR026C, strain gcn3, active compounds read low 1.03 | locus YKR091W, strain srl3, active compounds read low 1.03 | locus YLL001W, strain dnm1, active compounds read low 1.04 | locus YLL026W, active compounds read low 1.02 | locus YLL041C, strain sdh2, active compounds read low 1.03 | locus YLR027C, strain aat2, active compounds read low 1.03 | [42] 1.01 | locus YLR221C, strain rsa3, active compounds read low 1.02 | locus YLR258W, strain gsy2, active compounds read low 1.03 | locus YLR262C, strain YPT6 (second series), active compounds read low 1.03 | locus YLR320W, strain mms22, active compounds read low 1.04 | locus YLR342W, strain FKS1, active compounds read low 1.03 | locus YLR357W, strain rsc2, active compounds read low 1.02 | locus YLR370C, strain arc18, active compounds read low 1.03 | locus YLR384C, strain iki3, active compounds read low 1.02 | locus YML120C, strain ndi1, active compounds read low 1 | locus YMR058W, strain fet3, active compounds read low 1.03 | locus YMR125W, strain sto1, active compounds read low 1.04 | locus YMR129W, active compounds read low 1.02 | locus YMR205C, strain PFK2, active compounds read low 1.05 | locus YMR231W, strain pep5, active compounds read low 1.03 | locus YNL071W, strain lat1, active compounds read low 1.03 | [52] 0.934 | locus YNL209W, strain ssb2, active compounds read low 1.02 | locus YNL248C, strain rpa49, active compounds read low 1 | locus YNL322C, strain KRE1 (second series), active compounds read low 1.03 | locus YNR049C, strain mso1, active compounds read low 1.03 | locus YOR001W, strain rrp6, active compounds read low 0.999 | locus YOR070C, strain gyp1, active compounds read low 1.02 | locus YOR080W, strain dia2, active compounds read low 1.03 | locus YOR083W, strain WHI5, active compounds read low 1.01 | locus YOR106W, strain vam3, active compounds read low 1.03 | [60] 1.03 | locus YOR265W, strain rbl2, active compounds read low 1.03 | locus YOR270C, strain vph1, active compounds read low 1.06 | locus YOR290C, strain snf2, active compounds read low 0.989 | locus YPL051W, strain arl3, active compounds read low 1.01 | locus YPL078C, strain atp4, active compounds read low 1.02 | locus YPL106C, strain sse1, active compounds read low 1.05 | locus YPL240C, strain hsp82, active compounds read low 1.03 | [66] 0.984
